The list is not random: actives were taken first. Their share in the collection is about 8.2%.
ELG1 repair inh – inhibitors of ELG1-dependent DNA repair in HEK293T cells. Potency, µM (doses to about 46.1 µM), most hits filed as inhibitors. HEK293T ELG1-luciferase reporter, luminescence, 16 h; DNA damage induced by 5-fluorouridine. 2.3% of 330,000 active; further: nearly all actives have a fitted effect of over 55% in size
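In this reporter screen, reduction of luminescence relative to DMSO vehicle indicated activity. Compounds and 5-fluorouridine were added together to 2,000 cells per well, incubated for 16 hr at 37 °C, then developed with ONE-Glo.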
KB-3-1 tox – KB-3-1 parental cell cytotoxicity; KB-3-1 viability, CellTiter-Glo ATP luminescence, 72 h; Potency, µM (doses to about 46.1 µM), usual class: cytotoxic; 1.4% of 400,000 active; further: nearly all actives have a fitted effect of over 60% in size
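KB-3-1 parental drug-naive adenocarcinoma cells in DMEM/10% FBS, incubated 72 h at 37 C with pin-transferred compounds across a concentration series. Viability by CellTiter-Glo luminescence; concentration-response curves fitted after normalization.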
MCF10A rereplic – inducers of DNA re-replication in MCF 10A breast cells; MCF 10A DNA re-replication, Hoechst nuclear intensity, 48 h; Potency, µM (series often up to 46.1 µM), hits mostly activators; 2.9% of 350,000 active; AID 624296; further: nearly all actives have a fitted effect of over 50% in size
KB-V1 MDR tox – KB-V1 MDR subline cytotoxicity. KB-V1 MDR cells viability, CellTiter-Glo, 72 h. Potency, µM (highest dose often 46.1 µM), actives largely listed as cytotoxic. 3.4% of 400,000 active. AID 1347076; further: nearly all actives have a fitted effect of over 60% in size
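KB-V1 MDR subline cells in DMEM (phenol-red free, 10% FBS) exposed to compounds in qHTS concentration series for 72 h at 37 degrees C. Viability read by CellTiter-Glo luminescence; concentration-effect curves fitted after normalization and correction.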
SW480 rerep – inducers of DNA re-replication in SW480 colon cancer cells | SW480 DNA re-replication, Hoechst DNA content imaging, 48 h | 1.8% of 340,000 active | Potency, µM (highest dose often 46.1 µM), usual class: activators | AID 624297; further: nearly all actives have a fitted effect of over 55% in size
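Compounds, transferred as 23 nL by pin tool, were incubated with cells for 48 hr; DNA content per nucleus was then quantified by Hoechst staining and fluorescence plate imaging.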
Of the large screens only hits and unclear results are named; the others gave an inactive call. The call rests on the fitted dose curve; in most records, active means well fitted curve in the direction sought with a large enough effect; inconclusive means small, poorly fitted or top-dose-only effect, or another doubt; inactive means no such curve, though single readings can be large; an effect the other way counts as inactive or inconclusive.

COc1cc2c(c(OC)c1OC)C(=O)CO2	KB-V1 MDR tox inconclusive (no result: ELG1 repair inh)
Cc1cc(C)cc(NC(=O)Cn2nnc(C(=O)Nc3cc(C)cc(C)c3)c2N)c1	none (no result: ELG1 repair inh, MCF10A rereplic, SW480 rerep)
O=C(O)c1ccc(N/N=C/C=C/c2ccccc2)cc1	ELG1 repair inh inconclusive, MCF10A rereplic 15µM
CCN1CCc2c(sc(NC(=O)c3ccc(S(=O)(=O)N(CCOC)CCOC)cc3)c2C(N)=O)C1	none (no result: ELG1 repair inh, MCF10A rereplic, SW480 rerep)
CCc1ccccc1OCC(=O)NC1CCCC1	KB-V1 MDR tox 13µM
CCS(=O)(=O)N1Cc2ccccc2CC1C(=O)NCC12CC3CC(CC(C3)C1)C2 (centres undefined)	KB-V1 MDR tox 23µM
CCCCCCCCNc1ncnc2ccccc12	ELG1 repair inh inconclusive, KB-3-1 tox 0.65µM, KB-V1 MDR tox 0.18µM, SW480 rerep inconclusive
Cc1cc(=O)[nH]c(SCC(=O)Nc2cccc(S(=O)(=O)N3CCOCC3)c2)n1	ELG1 repair inh inconclusive, MCF10A rereplic inconclusive (no result: KB-3-1 tox, KB-V1 MDR tox)
Oc1ccccc1Nc1nc(NCc2ccco2)c2ccccc2n1	ELG1 repair inh inconclusive, MCF10A rereplic inconclusive
COc1ccccc1NC(=S)N1CCN(Cc2ccccc2)CC1	KB-3-1 tox inconclusive, KB-V1 MDR tox 14.6µM
O=S(=O)(Nc1ccc2oc3c(c2c1)CCCC3)c1cc(Cl)ccc1Cl	none (no result: ELG1 repair inh, MCF10A rereplic, SW480 rerep)
CCN(CC(=O)Nc1cccc(S(=O)(=O)N(C)c2ccccc2)c1)Cc1cccs1	ELG1 repair inh inconclusive, KB-3-1 tox inconclusive, KB-V1 MDR tox 4.6µM
COc1cccc(CNc2ccc3[nH]c(=O)[nH]c3c2)c1OCc1ccccc1F	ELG1 repair inh 9.2µM, MCF10A rereplic inconclusive
C=CCC[C@@H](Cc1ccc(F)cc1)C(=O)OC[C@@H](Cc1c[nH]c2ccccc12)NC(=O)[C@@H](CC=C)CC(=O)N[C@H](CO)Cc1ccccc1	KB-3-1 tox inconclusive
CNC(=S)N(C)[C@H]1c2c(ccc3ccccc23)OC[C@H]1CO	ELG1 repair inh 23µM
Cc1cc(C)n(CCNC(=O)[C@H]2O[C@@H](n3ccc(N)nc3=O)[C@H](O)[C@@H]2O)n1	none (no result: ELG1 repair inh, MCF10A rereplic, SW480 rerep)
Cn1c(SCC(=O)Nc2ccccc2Br)nnc1-c1cnccn1	none
Cc1ccc(C(=O)Nc2cccc(S(=O)(=O)N(C)c3ccccc3)c2)o1	ELG1 repair inh inconclusive, KB-V1 MDR tox 16µM
COc1ccc(NC(=O)COC(=O)c2c3c(nc4ccccc24)CCCC3)cc1	ELG1 repair inh 16µM, KB-3-1 tox inconclusive, MCF10A rereplic inconclusive, KB-V1 MDR tox inconclusive
CCCCC(=O)NC(=S)NNC(=O)c1ccc(OC)cc1	ELG1 repair inh inconclusive, KB-3-1 tox 23µM, KB-V1 MDR tox inconclusive
Cc1ccccc1-n1ncc2c1CC(C)(C)CC2NC(=O)c1snnc1C (centres undefined)	none
CC(=O)C(N=Nc1ccccc1)(Sc1nnc(-c2ccccc2)n1-c1ccccc1)C(C)=O	KB-3-1 tox inconclusive, KB-V1 MDR tox 12µM, SW480 rerep inconclusive
CNC(=O)/C(C#N)=C1\SC(Cc2ccc(F)cc2)C(=O)N1c1ccccc1C (centres undefined)	none
COC(=O)c1sccc1NC(=O)COc1ccc(C)cc1	ELG1 repair inh inconclusive
CCc1ccc(CN(C)C(=O)CCc2nc3ccccc3n(-c3ccc(OC)cc3)c2=O)cc1	MCF10A rereplic inconclusive, KB-V1 MDR tox 12µM, SW480 rerep inconclusive
Cn1c(SCC(=O)Nc2ccc3nc(SCC(=O)N4CCCC4)sc3c2)nnc1-c1ccc(N)cc1	ELG1 repair inh 8.2µM
CCOCCCNC(=O)CN1C(=O)CCn2nc(-c3cccn3C)cc21	none (no result: ELG1 repair inh, MCF10A rereplic, SW480 rerep)
Cc1cc(NC(=O)CSc2nc(-c3ccco3)cc(C(F)(F)F)n2)no1	ELG1 repair inh inconclusive, KB-3-1 tox 0.82µM, MCF10A rereplic 3.3µM, KB-V1 MDR tox inconclusive, SW480 rerep 0.73µM
O=C(C1CCCN(c2ncnc3c2nc2n3CCCCC2)C1)N1CCN(c2cccc(Cl)c2)CC1 (centres undefined)	ELG1 repair inh 8.2µM, KB-3-1 tox inconclusive, MCF10A rereplic inconclusive, KB-V1 MDR tox 23µM
CSc1nc(N2CCOCC2)nc2ccc(C)cc12	ELG1 repair inh inconclusive, MCF10A rereplic 20.6µM, SW480 rerep inconclusive
CCCCC[C@@H](C)N1C[C@@H](COCc2ccccc2)Oc2cc(N3CC[C@@H](O)C3)ccc2S1(=O)=O	KB-3-1 tox inconclusive (no result: ELG1 repair inh, MCF10A rereplic, SW480 rerep)
CC(C)Oc1ccc(CNC(=O)CC(c2ccccc2)c2cc(Cl)ccc2O)cc1 (centres undefined)	ELG1 repair inh inconclusive, MCF10A rereplic inconclusive, KB-V1 MDR tox 23.1µM
CCOC(=O)c1cccc(-n2c(C)nc3ccccc3c2=O)c1	none
O=C(c1ccco1)N1CCN(C(=O)c2cnn(-c3ccc(F)cc3)c2-n2cccc2)CC1	KB-V1 MDR tox inconclusive (no result: ELG1 repair inh, MCF10A rereplic, SW480 rerep)
Cc1nn(CC(=O)NCc2ccc(F)cc2)c2ccccc12	none (no result: ELG1 repair inh, MCF10A rereplic, SW480 rerep)
CC1CN(Cc2nc3c(c(=O)[nH]c(=O)n3C)n2CCCc2ccccc2)CC(C)O1 (centres undefined)	KB-V1 MDR tox 3.3µM
Cc1ccc(C(=O)Nc2ccccc2C(=O)O)cc1S(=O)(=O)N1CCCCCC1	none (no result: ELG1 repair inh, MCF10A rereplic, SW480 rerep)
Cc1ccc(C(=O)Cn2c(NCCO)nc3ccccc32)cc1	KB-3-1 tox inconclusive
CCOc1ccccc1NC(=O)c1ccc2c(c1)C(=O)N(CC1CCCO1)C2=O (centres undefined)	none
CCc1cc2ccc(OC)cc2nc1SCC(=O)Nc1cc(C)on1	MCF10A rereplic 13µM
Cc1c(O)ccc2c3c(c(=O)oc12)CCCC3	KB-3-1 tox inconclusive, MCF10A rereplic inconclusive, KB-V1 MDR tox 16µM
CN(C1CCCCC1)S(=O)(=O)c1ccc(S(=O)(=O)N(CC(=O)Nc2ccccc2)C2CC2)cc1	SW480 rerep 3.7µM
N#CCCn1nc(-c2ccc(Cl)cc2)cc1Nc1ccccc1NC(=O)C(F)(F)F	ELG1 repair inh inconclusive
COc1cccc(NC(=O)CN(C)S(=O)(=O)c2cccs2)c1	none (no result: ELG1 repair inh, MCF10A rereplic, SW480 rerep)
O=C(NCC1CCN(Cc2ccc(F)cc2)CC1)Nc1cc(F)ccc1F	MCF10A rereplic inconclusive
CN(C)c1ccc(-c2nnn(CC(=O)Nc3ccccc3N3CCOCC3)n2)cc1	ELG1 repair inh 15µM
CCn1c(=O)cc(OCC(=O)NCc2ccc(C)o2)c2ccccc21	ELG1 repair inh inconclusive, MCF10A rereplic inconclusive, KB-V1 MDR tox 18µM

From PubChem BioAssay
